According to PubChem BioAssay AID2331 (The Scripps Research Institute Molecular Screening Center, 2010):
This is one part of the list. Unmarked numbers belong to inactive results. Activity calls are given as the source filed them. Cut-off read from the data, not from the text of the source: active = inhibition above about 9.5%; inactive = the rest.

Each compound was assayed against Serine/threonine-protein phosphatase 5 (Homo sapiens) (UniProt P53041) (assay: PP5 phosphatase inhibitors, confirmation, biochemical, fluorescence, human (AID 2331)). Conditions: Purified PP5, fluorogenic phosphatase substrate, at 6.7 µM, active compounds read high.
Serine/threonine-protein phosphatase 5 (Homo sapiens), sequence (P53041 whole entry, looked up): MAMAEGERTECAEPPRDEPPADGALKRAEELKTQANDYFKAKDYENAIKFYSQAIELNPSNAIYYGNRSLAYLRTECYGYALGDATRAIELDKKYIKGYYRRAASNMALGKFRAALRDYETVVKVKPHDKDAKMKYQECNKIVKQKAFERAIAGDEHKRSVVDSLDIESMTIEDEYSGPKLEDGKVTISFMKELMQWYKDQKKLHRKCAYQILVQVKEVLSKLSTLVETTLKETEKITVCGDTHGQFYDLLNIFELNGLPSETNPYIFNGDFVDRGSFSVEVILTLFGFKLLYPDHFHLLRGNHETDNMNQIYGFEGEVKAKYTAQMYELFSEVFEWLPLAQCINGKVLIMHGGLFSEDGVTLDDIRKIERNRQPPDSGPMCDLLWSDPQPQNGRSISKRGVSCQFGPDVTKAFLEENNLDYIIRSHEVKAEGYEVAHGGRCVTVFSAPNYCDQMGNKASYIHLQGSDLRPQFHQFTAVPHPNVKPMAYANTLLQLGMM

| Compound | inhibition |
| --- | --- |
| CCOC(=O)Nc1ccc2c(c1)N(C(=O)CN1CCN3CCCC3C1)c1ccccc1CC2 (stereo not drawn) | -4.11% |
| CCN1CCN(CCNC(=O)c2ccc(/C=C3/Sc4ccccc4N(Cc4cccc(C)c4)C3=O)cc2)CC1 | 1.06% |
| O=c1ccc2c(-c3ccccc3S(=O)(=O)O)c3ccc(O)c(O)c3oc-2c1O | 3.55% |
| O=C(O)c1n[nH]nc1-c1ccccc1 | 41.3% (active) |
| CNC(=S)NNC(=O)c1oc2nc(-c3ccccc3)cc(-c3ccco3)c2c1N | -5.36% |
| COc1cc(C(F)(F)F)c(C(=O)N(C)c2ccc(Cl)cc2)cn1 | -0.02% |
| O=[N+]([O-])c1cccc2ncccc12 | -1.87% |
| C[C@@]12C(=O)N(c3cccc(Br)c3)C(=O)N1[C@H](c1ccc(Cl)cc1)[C@@H]1C(=O)N(C3CCCCC3)C(=O)[C@@H]12 | 7.67% |
| Cc1nnc(SCc2nc3ccccc3nc2C)s1 | -2.92% |
| O=C(C1=C[C@H](c2ccc(C(F)(F)F)cc2)C[C@H](OCc2ccc(CO)cc2)O1)N1CCN(Cc2ccccc2)CC1 | 3.97% |
| COCCN1C=C2C(=O)C(C)(OC(=O)C3CCCC3)C(=O)C=C2C=C1c1ccsc1 (stereo not drawn) | 43.5% (active) |
| Cc1sc(NC(=O)C2C3CCC(O3)C2C(=O)O)c(C(=O)OC(C)C)c1-c1ccc(Cl)cc1 (stereo not drawn) | 3.03% |
| COc1ccc(OC)c(C(=O)c2ccc(C(=O)O)cc2)c1 | -7.99% |
| N#Cc1c(N2CCCCC2)nc(N)c2c(N)nc(SCC(=O)O)cc12 | 36.8% (active) |
| COc1cc(/C=C2/SC(=S)N(Cc3ccccc3)C2=O)cc(OC)c1O | 0.02% |
| CN(C)c1nc(N)nc(CSc2nnnn2-c2cccc3ccccc23)n1 | -0.03% |
| Cc1nc(NC(CC(C)C)C(=O)O)c2nc(C)oc2n1 (stereo not drawn) | -2.93% |
| CN(c1ccccc1)S(=O)(=O)c1ccc(NC(=O)COc2ccccc2)cc1 | 1.21% |
